Screening data (PubChem BioAssay)
A549 tox: Nrf2 qHTS screen for inhibitors: counterscreen for cytotoxicity. Potency, µM (titrated, usually from 46 µM), for the others: top-dose activity change, negative = cytotoxicity, hits mostly inhibitors. AID 504648, 2011. A549 ARE-Fluc cells, CellTiter-Fluor viability, 18-24 h. 390,000 compounds, 0.16% hits; also: potency is read from the fitted curve at half-maximal effect; % is scaled to controls: 0 for no effect and ±100 for the full control effect
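Cytotoxicity counterscreen: CellTiter-Fluor fluorescence was measured in A549 ARE_Fluc cells after 18-24 h of compound exposure in a concentration series. The subsequent BugLite luminescent read reports ARE-luciferase activity.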
Nrf2 activator: qHTS of Nrf2 Activators; AREc32 ARE-luciferase reporter (MCF7-derived line), luminescence, 24 h; Potency, µM (titrated, usually from 46.1 µM), for inactives: top-dose activation, actives largely listed as activators; 410,000 compounds, 0.31% hits; AID 624171, 2012; also: potency is read from the fitted curve at half-maximal effect; % of control where 0% means no effect; nearly all actives have a fitted effect of over 65% in size
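AREc32_Fluc, 1000 cells/well, OPTI-MEM + 5% FBS, o/n 37 deg C 5% CO2; 23 nL cpd by pin tool, 24 hr; Steady-Glo 30 min RT, luminescence.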
Nrf2 block: Nrf2 qHTS screen for inhibitors | A549 ARE-Fluc reporter, luciferase luminescence, 18-24 h | Potency, µM (titrated, usually from 46 µM), for the others: top-dose activity change, negative = inhibition, most hits filed as inhibitors | 360,000 compounds, 2.1% hits | AID 504444, 2011; also: potency is read from the fitted curve at half-maximal effect; % is scaled to controls: 0 for no effect and ±100 for the full control effect; nearly all actives have a fitted effect of over 60% in size
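In this cell-based qHTS, ARE-driven firefly luciferase in A549 cells reports Nrf2 activity; the luminescent signal after BugLite lysis is the measured value, with a prior CellTiter-Fluor read for cell health.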
ClpP mod: qHTS Assay for Activators of ClpP; ATP-dependent Clp protease proteolytic subunit (Bacillus subtilis (strain 168)), P80244; purified B. subtilis ClpP, FRET peptide cleavage, 20 min; Potency, µM (doses to about 57.5 µM), for inactives: top-dose activity change, negative = active; 340,000 compounds, 1.9% hits; active = well fitted falling curve with a large enough effect; inconclusive = small, poorly fitted or top-dose-only effect; inactive = no such curve, though single readings can be large or run the other way; also: potency is read from the fitted curve at half-maximal effect; the source files actives as falling curves though it sought activators and does not explain the sign; nearly all actives have a fitted effect of over 65% in size
Target sequence (P80244 whole entry, looked up): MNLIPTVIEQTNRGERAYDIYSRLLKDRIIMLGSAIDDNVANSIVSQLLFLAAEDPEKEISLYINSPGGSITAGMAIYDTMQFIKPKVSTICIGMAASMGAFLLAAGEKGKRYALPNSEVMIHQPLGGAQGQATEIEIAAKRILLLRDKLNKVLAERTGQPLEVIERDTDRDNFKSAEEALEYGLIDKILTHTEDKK
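Purified B. subtilis ClpP, 10 microg/mL final in Tris/HCl pH8 with KCl, BSA, glycerol and Tween-20, cleaved an Abz/nitrotyrosine-quenched decapeptide. Fluorescence (ex 320, em 430) was read at 0 and 20 min at room temperature. Delta was normalized to 5.8 microM ADEP and DMSO/no-enzyme controls.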
TCR activator: Activators of T cell receptors: qHTS campaign. AID 504894, 2011. Potency, µM (highest dose often 9.22 µM), without a hit: at the top dose activation of IL-2 secretion, actives largely listed as activators. primary human leukocytes, anti-CD3, IL-2 HTRF, 48 h. 330,000 tested, under 10 active; also: % of control where 0% means no effect
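IL-2 release read by HTRF sandwich (Eu cryptate donor, d2 acceptor, 665 nm emission) after 48 hr exposure of primary human leukocytes to compound together with anti-CD3 beads in the absence of co-stimulatory signals.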
miR-21 act: qHTS Assay for Modulators of miRNAs and/orActivators of miR-21. HeLa miR-21 FLuc reporter, luciferase, 48 h. 340,000 tested, under 10 active. Potency, µM (titrated, usually from 38.3 µM), for inactives: at the highest dose activity change, positive = activation, hits mostly activators;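 also: % of control where 0% means no effect; miR-21 action dims this reporter so a rising signal means less miR-21 action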
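HeLa cells stably expressing CMV-driven firefly luciferase with a downstream miR-21 binding sequence, endogenously expressing miR-21, were treated with titrations (up to about 40uM final) for 48 hours at 37 degree Celsius. Luciferase luminescence was read after lysis.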
Active calls of the source: *; ? = inconclusive; nt = no result given; [ ] = remark or other dose. An excerpt weighted towards active compounds, which were near 3.7% of everything screened. Unless noted, calls follow the shape of the dose curve; as a rule, active = well fitted curve in the direction sought with a large enough effect; inconclusive = small, poorly fitted or top-dose-only effect, or another doubt; inactive = no such curve, though single readings can be large; an effect the other way counts as inactive or inconclusive.

SMILES	A549 tox	Nrf2 activator	Nrf2 block	ClpP mod	TCR activator	miR-21 act
Cc1ccc(C)c(NC(=O)CCC(=O)N/N=C/c2ccc[nH]2)c1	-13%	0%	?	-1%	7%	-1%
COC(=O)c1cc(C)nc2c1C(=O)C(=O)C=C2N1CCOCC1	?	-4%	16µM*	nt	-2%	?
COC(=O)c1ccccc1NC(=O)c1ncoc1-c1ccco1	5%	1.1µM*	nt	-11%	nt	2%
Cc1ccc(C(=O)OCC(=O)Nc2ccc(N3CCOCC3)cc2)cc1	-9%	-1%	-3%	32µM*	-2%	nt
O=C(CSc1nnc(-c2ccco2)c(-c2ccco2)n1)Nc1ccccc1	-12%	13µM*	-18%	-1%	1%	-10%
CCCc1c(C)c2ccccc2[nH]c1=O	8%	0%	-30%	-18%	4%	-15%
Cc1ccc(O)c(-c2cc3ccccc3[nH]2)c1	-4%	8%	?	14µM*	-3%	-25%
COCCNC(=O)Cn1c(=O)c2cccn2c2ccc(F)cc21	-8%	1%	-14%	?	nt	3%
CN(CC(=O)NCc1ccc(Cl)cc1)S(=O)(=O)c1ccc2[nH]c3c(c2c1)CCCC3	-24%	0%	16µM*	?	nt	?
O=C(NCc1ccccc1)c1nn(-c2ccccc2)nc1CO	-8%	1%	?	32µM*	nt	27%
Cc1cc(C)cc(C(=O)OCC(=O)Nc2cccc(S(=O)(=O)NC3=NCCCCC3)c2)c1	?	2%	23µM*	-4%	-3%[46.1 µM]	0%
CCN(Cc1ccc(Br)s1)C(=O)CSc1nnc(C2CC2)n1C1CC1	nt	0%	nt	-23%	nt	nt
COc1cccc(N=Nc2ccc3cccnc3c2O)c1	-19%	-1%	-24%	2%	-4%	-6%
COC(=O)N1CCCc2cc(S(=O)(=O)NCc3ccccc3)ccc21	-8%	3%	23µM*	1%	nt	3%
CC(=O)Nc1ccccc1-c1nc2ccccc2n(CC(=O)Nc2cccc(C)c2C)c1=O	-1%	0%	20%	0%	nt	0%
CCC(=O)Nc1c(S(=O)(=O)c2ccc(C)cc2)c2nc3ccccc3nc2n1C(C)c1ccccc1 (centres undefined)	?	0%	?	20µM*	-8%[46.1 µM]	13%
CSCc1cc(C(=O)NCCN2CCOCC2)c(N)s1	nt	nt	nt	1%	nt	nt
COc1ccc(N2CCN(S(=O)(=O)CCNC(=O)C3CC(=O)N(c4ccccc4)C3)CC2)cc1 (centres undefined)	6%	0%	12%	1%	-2%	1%
O=C(O)c1cccc(N2C(=O)C3CC=CCC3C2=O)c1 (centres undefined)	-3%	0%	7%	0%	-2%[46.1 µM]	-3%
COc1ccccc1-c1nnc(N)s1	-9%	0%	-5%	nt	-1%	-9%
O=S(=O)(Nc1ccc(Cc2ccncc2)cc1)c1ccc(Br)s1	0%	0%	?	-2%	0%	-1%
O=C(CN1CCN(CC(=O)Nc2ccc3c(c2)OC2(CCCCC2)O3)CC1)Nc1cccc(F)c1	?	1%	?	1%	-3%	nt
O=C(COc1ccc2c(c1)C(=O)CC1(CCCCC1)O2)NCc1ccccn1	1%[1.84 µM]	2%	?	25µM*	nt	-2%
